In the library only some 10% were active in any assay of this set; here they are far more common.
KB-3-1 cytotox: kills parental KB-3-1 adenocarcinoma cells; Potency, µM (doses to about 46.1 µM), actives largely listed as cytotoxic; KB-3-1 viability, CellTiter-Glo ATP luminescence, 72 h; 1.4% of 400,000 active; AID 1347075; also: % is scaled to controls: 0 for no effect and ±100 for the full control effect; nearly all actives have a fitted effect of over 60% in size
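Luminescent ATP read-out (CellTiter-Glo) measures survival of drug-naive KB-3-1 cells after 72 h compound exposure at 37 °C. Titration series was screened from lowest to highest concentration, with DMSO vehicle plates as background controls.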
SW480 rerep: inducers of DNA re-replication in SW480 colon cancer cells; Potency, µM (series often up to 46.1 µM), for inactives: top-dose re-replication activation, most hits filed as activators; 1.8% of 340,000 active; SW480 DNA re-replication, Hoechst DNA content imaging, 48 h; also: % of control where 0% means no effect; nearly all actives have a fitted effect of over 55% in size
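Cells (250 per well) received 23 nL compound or DMSO by pin tool and were kept 48 hr at 37 C, 5% CO2. Nuclei were then stained with Hoechst for 40 min and scanned for DNA content.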
RORgamma inh: ROR gamma (mouse) transcription inhibition | P51450 | Drosophila S2 Gal4-RORgamma UAS-luciferase reporter, 20 h | AID 2551 | 5.4% of 310,000 active | Potency, µM (series often up to 53.6 µM), inactives show at the top dose activity change, negative = inhibition, actives largely listed as inhibitors; also: % is scaled to controls: 0 for no effect and ±100 for the full control effect; nearly all actives have a fitted effect of over 60% in size
Target sequence (P51450 whole entry, looked up, the tested form may be a part): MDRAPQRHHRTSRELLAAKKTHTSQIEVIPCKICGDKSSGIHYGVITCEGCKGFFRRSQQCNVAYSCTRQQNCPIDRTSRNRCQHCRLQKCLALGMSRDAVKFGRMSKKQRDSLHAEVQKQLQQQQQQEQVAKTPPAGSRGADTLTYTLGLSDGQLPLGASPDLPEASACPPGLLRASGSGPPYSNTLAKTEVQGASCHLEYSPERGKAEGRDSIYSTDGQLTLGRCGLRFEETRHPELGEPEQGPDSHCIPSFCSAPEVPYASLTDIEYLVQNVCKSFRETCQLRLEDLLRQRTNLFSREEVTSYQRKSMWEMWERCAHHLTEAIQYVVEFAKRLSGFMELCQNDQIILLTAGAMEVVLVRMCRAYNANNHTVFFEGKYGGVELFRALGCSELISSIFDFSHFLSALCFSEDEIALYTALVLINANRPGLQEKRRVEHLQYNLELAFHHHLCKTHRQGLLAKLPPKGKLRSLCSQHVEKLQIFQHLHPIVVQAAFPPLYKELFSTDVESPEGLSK
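In this cell-based reporter format, copper sulfate (700 uM final) drives Gal4–ROR gamma fusion expression from a metallothionein promoter in Drosophila Schneider cells; compounds preincubated 1 hr, reporter read after 20 hr at ambient temperature.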
MCF10A rerep: inducers of DNA re-replication in MCF 10A breast cells. 2.9% of 350,000 active. MCF 10A DNA re-replication, Hoechst nuclear intensity, 48 h. Potency, µM (series often up to 46.1 µM), for inactives: at the highest dose activity, positive = re-replication, usual class: activators. AID 624296; also: % of control where 0% means no effect; nearly all actives have a fitted effect of over 50% in size
KB-V1 cytotox: KB-V1 MDR subline cytotoxicity | KB-V1 MDR cells viability, CellTiter-Glo, 72 h | Potency, µM (series often up to 46.1 µM), usual class: cytotoxic | 3.4% of 400,000 active | AID 1347076; also: % is scaled to controls: 0 for no effect and ±100 for the full control effect; nearly all actives have a fitted effect of over 60% in size
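Luminescent ATP read-out (CellTiter-Glo, 10 min) measures survival of drug-selected KB-V1 MDR cells after 72 h, 37 degrees C compound exposure. Medium: phenol-red-free DMEM, 10% FBS. Values from fitted concentration-response curves.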
Gal4-VP16 FLuc: inhibits Gal4-VP16 luciferase reporter, ROR gamma counter-screen; Drosophila S2 Gal4-VP16 UAS-luciferase, luminescence, 20 h; Potency, µM (series often up to 53.6 µM), without a hit: at the highest dose activity, negative = inhibition, usual class: inhibitors; 3.5% of 310,000 active; AID 2546;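 also: Gal4-VP16 expression switched on by copper sulfate through the metallothionein promoter; % is scaled to controls: 0 for no effect and ±100 for the full control effect; nearly all actives have a fitted effect of over 50% in size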
The depositor's hits bear a star; i = inactive; ? = inconclusive; nt = no result given; [ ] = another dose, or the depositor's remark. Calls follow the shape of the dose curve; as a rule, active = well fitted curve in the direction sought with a large enough effect; inconclusive = small, poorly fitted or top-dose-only effect, or another doubt; inactive = no such curve, though single readings can be large; an effect the other way counts as inactive or inconclusive. Potency is read from the fitted curve at half-maximal effect.

SMILES	KB-3-1 cytotox	SW480 rerep	RORgamma inh	MCF10A rerep	KB-V1 cytotox	Gal4-VP16 FLuc
O=C(Nc1nccs1)c1sc2ccccc2c1Cl	?	-2%[9.22 µM]	2.2µM*	?	i	5µM*
O=C(O)c1ccc(Cl)c(S(=O)(=O)N(Cc2ccccc2)c2ccccc2)c1	i	1%	-27%	9%	i	8%
O=C1c2ccccc2C(=O)N1c1cccc(O)c1	?	nt	nt	nt	i	nt
CC/C=C\C/C=C\C/C=C\C/C=C\C=C\C(O)CCCC(=O)O (stereo unspecified)	nt	nt	-38%	nt	nt	1%
O=C(Nc1ccc(Cl)cc1Cl)[C@@H]1CC=C[C@@H]2CCN(Cc3ccccc3)C(=O)[C@@H]21	i	nt	nt	nt	?	nt
C/C(=N\OC(=O)c1ccc(Br)cc1)c1ccccn1	i	-1%	-8%	0%	i	-11%
Cc1oc2ncnc(N3CCCCC3)c2c1C(=O)NCC1CCN(Cc2ccccc2F)CC1	i	nt	nt	nt	i	nt
Oc1cccc2c(NC(=S)Nc3ccc(OC(F)F)cc3)cccc12	i	17%	?	29%	i	11µM*
O=C(NC(=S)N1CCN(Cc2ccc3c(c2)OCO3)CC1)c1cccc(Br)c1	?	0%	0.56µM*	11%	7.3µM*	0.63µM*
CC(C)C(=O)N1CCC(c2nc(-c3ccc(S(=O)(=O)N4CCCC4)cc3)no2)CC1	i	-5%	?	1%	12µM*	?
CCOc1ccccc1Nc1nc(-c2cccc(Cl)c2)c2c(n1)-c1ccccc1OC2	i	nt	nt	nt	i	nt
COc1ccc(C(=O)c2ccccc2C(=O)c2ccccc2)cc1	i	1%	nt	12%	18µM*	nt
CCN(CC)c1ccc2c(c1)CCCN2	nt	nt	2.8µM*	nt	nt	?
NC1=NC(=O)/C(=C\c2cc([N+](=O)[O-])ccc2Cl)S1	i	0.46µM*	-8%	-1%	i	6%
O=C(NC(=S)Nc1cccc(S(=O)(=O)NC2=NCCC2)c1)c1cc(-c2ccco2)nc2ccccc12	6.5µM*	9.2µM*	-7%	?	i	-3%
CCCCCCN(CCCCCC)C(=O)Cc1c(-c2ccc(Cl)cc2)[nH]c2ccc(Cl)cc12	nt	nt	-2%	nt	nt	3%
O=C1N[C@@H](Cc2ccccc2)COC(=O)[C@@H](Cc2ccc(F)cc2)C/C=C\C[C@@H]1CC(=O)N(CCO)Cc1ccccc1	?	?	nt	23µM*	?	nt
Cc1cccc(N=C2NC(=O)/C(=C/c3cccn3C)S2)c1C	i	-58%	2%	?	?	-28%
CC(=O)c1cccc(-c2ccnc3c2CC(C(=O)Nc2cccc(NS(C)(=O)=O)c2)O3)c1 (stereo unspecified)	?	nt	nt	nt	i	nt
COc1ccc(Cn2c(C3CC3)nc3ccc(NC(=O)C4CC4)cc3c2=O)cc1	?	14%	?	9%	23µM*	0%
Cc1cc(C)cc(OCC(=O)Nc2cccc(-c3nc4ccccc4[nH]3)c2)c1	i	nt	nt	nt	i	nt
c1ccc(CN2CCN(c3nc(-c4ccccn4)nc4ccccc34)CC2)cc1	i	-16%	1.4µM*	-1%	i	2.8µM*
CC(=O)N1CCC2(CC1)CC(=O)c1cc(OCC(=O)NCc3ccco3)ccc1O2	i	-4%	21%	?	i	12%
S=c1[nH]nc(COc2ccc3ccccc3c2)o1	i	5%	?	-8%	i	4µM*
CCCCN=C1NN=C(c2ccc3c(c2)OCCO3)CS1	i	?	4.5µM*	12%	i	7.9µM*
Cc1cc(C)nc(Sc2ccc3nnc(C(F)(F)C(F)(F)C(F)(F)F)n3n2)n1	i	15µM*	-6%	?	i	2%
COc1ccccc1N1CCN(C(=S)NC(=O)/C=C/c2ccc(F)cc2)CC1	i	-5%	3.5µM*	1%	i	10µM*
CCCN(CCC)c1cc(C)nc2nc(-c3ccc(Cl)cc3)nn12	i	nt	nt	nt	i	nt
